Experimental data: PubChem BioAssay (Tox21)
Results filed as inconclusive are left out. A call without a number means that no potency is given here. Calls of active or inactive are those of the source. Unless noted, calls come from the whole dose curve; as a rule, active = well fitted curve in the direction sought with a large enough effect in the repeat runs; inconclusive = weak or mixed curves; inactive = no such curve, though single readings can be large; an effect the other way counts as inactive or inconclusive.

Columns and labels:
[1] = qHTS assay to identify small molecule antagonists of the androgen receptor (AR) signaling pathway using the MDA cell line in the presence of 0.5 nM R1881 - cell viability counter screen (AID 1259242); note: nearly all actives have a fitted effect of over 45% in size; note: potency is the fitted concentration of half-maximal effect
In short: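 Live-cell protease fluorescence, CellTiter-Fluor, 30 min at 37C. Cells: MDA-kb2, 3,000/well, preincubated 5 hr. Compounds plus 0.5 nM R1881 final, 16 hr, 37C, 0% CO2.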

[2] = qHTS assay to identify small molecule HDAC inhibitors (AID 1259364); note: potency is the fitted concentration of half-maximal effect;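 note: wild-type HCT-116 cells with endogenous class I/II HDAC activity; nearly all actives have a fitted effect of over 45% in size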
In short: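 HCT-116 (wild type), 1,500 cells/well, overnight; compound 2 hr 37C 5% CO2; HDAC-Glo I/II reagent 30 min RT; luminescence readout.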

[3] = qHTS assay to identify small molecule HDAC inhibitors - cell viability counter screen (AID 1259365); note: series mostly up to about 92 µM; nearly all actives have a fitted effect of over 50% in size
In short: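 Cytotoxicity was gauged in wild-type HCT-116 cells after a brief 2hr treatment with DMSO-dissolved compounds at 37C and 5% CO2, using CellTiter-Glo luminescence developed for 30min at room temperature.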

[4] = qHTS assay to identify small molecule agonists of the sonic hedgehog signaling (Shh) pathway - cell viability counter screen (AID 1259366); note: nearly all actives have a fitted effect of over 50% in size; note: potency is the fitted concentration of half-maximal effect
In short: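 Stable Gli1-Luc NIH/3T3 clone, 2,000 cells/well. Compound exposure 24hr at 37C. Read-out: CellTiter-Fluor fluorescence.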

[5] = qHTS assay to identify small molecule antagonists of the sonic hedgehog signaling (Shh) pathway - cell viability counter screen (AID 1259367); note: nearly all actives have a fitted effect of over 55% in size; note: potency is the fitted concentration of half-maximal effect
In short: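 Conditioned medium drove Shh signaling in 3T3 Gli1-Luc cells exposed to compounds at 37C and 5% CO2. Viability was determined from CellTiter-Fluor fluorescence, with reagent incubated 1 hr after 23 hr of treatment.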

[6] = qHTS assay to identify small molecule agonists of the sonic hedgehog signaling (Shh) pathway (AID 1259368; calls by dose curve; note: nearly all actives have a fitted effect of over 15% in size; note: potency is the fitted concentration of half-maximal effect)
In short: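 Read-out: firefly luciferase luminescence from a Gli1 response element reporter stably integrated in NIH/3T3-derived 3T3Gli1-Luc cells, measured 30 min at room temperature after reagent addition. Compound exposure lasted 24 hr at 37 C, 5% CO2.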

[7] = qHTS assay to identify small molecule antagonists of the sonic hedgehog signaling (Shh) pathway (AID 1259369; calls by dose curve; note: nearly all actives have a fitted effect of over 45% in size; note: potency is the fitted concentration of half-maximal effect)
In short: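 Luminescence readout: firefly Luc under Gli1 response element in 3T3Gli1-Luc cells (NIH/3T3 clone). Antagonist mode, stimulation by conditioned medium; compound exposure 24hr at 37 C, 5% CO2.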

[8] = molecular target: Estrogen receptor beta (Homo sapiens) (UniProt Q92731); assay: qHTS assay to identify small molecule agonists of the estrogen receptor beta (ER-beta) signaling pathway (AID 1259377; active = well fitted activation curve with a large enough effect in the signal ratio in the repeat runs, not every such curve was filed as active; the % refers to the signal ratio)
In short: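 Measured by fluorescence intensity from a B/G FRET beta-lactamase substrate (2 h, room temperature) in ER-beta-UAS-bla HEK293T cells treated with DMSO-dissolved compounds for 16 hr at 37C and 5% CO2.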

[9] = molecular target: Estrogen receptor beta (Homo sapiens) (UniProt Q92731); assay: qHTS assay to identify small molecule antagonists of the estrogen receptor beta (ER-beta) signaling pathway (AID 1259378; active = well fitted inhibition curve with a large enough effect in the signal ratio in the repeat runs, not every such curve was filed as active; the % refers to the signal ratio; note: potency is the fitted concentration of half-maximal effect)
In short: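 ER-beta-UAS-bla HEK293T (GripTite) cells in 2% charcoal-stripped FBS medium were preincubated 6 hr at 37C, dosed with compound, then stimulated with 1 nM E2 (final) for 16 hr; beta-lactamase reporter read by B/G FRET fluorescence after 2 hr substrate loading.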

[10] = qHTS assay to identify small molecule agonists of the androgen receptor (AR) signaling pathway in the presence of an antagonist - cell viability counter screen (AID 1259379); note: nearly all actives have a fitted effect of over 25% in size; note: potency is the fitted concentration of half-maximal effect
In short: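 Viability counter screen: CellTiter-Fluor fluorescence, measured in the same wells as the luciferase read-out. MDA-kb2 cells, 3,000/well, with nilutamide at 3.0uM final and compounds at 15 concentrations, 16 hr at 37C, 0% CO2.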

[11] = qHTS assay to identify small molecule agonists of the estrogen receptor beta (ER-beta) signaling pathway - cell viability counter screen (AID 1259380); note: nearly all actives have a fitted effect of over 30% in size; note: potency is the fitted concentration of half-maximal effect
In short: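 Luminescence read-out (CellTiter-Glo, 30 min, room temp) taken in the same wells as the beta-lactamase reporter assay; ER-beta-UAS-bla HEK293T cells exposed to DMSO-dissolved compounds for 16 hr at 37C in 2% charcoal-stripped FBS medium.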

[12] = qHTS assay to identify small molecule agonists or antagonists of the thyroid stimulating hormone receptor (TSHR) signaling pathway - wild type cell line counter screen (AID 1259384; calls by dose curve)
In short: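 Wild-type HEK293 cells were plated 18 h at 37 C/5% CO2, pin-dosed with compound plus Ro20-1724 medium, held 30 min at room temperature, then given cAMP-d2 and anti-cAMP-cryptate; fluorescence was read after 1 h. Fifteen concentrations, triplicate.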

[13] = molecular target: Thyrotropin receptor (Homo sapiens) (UniProt P16473); assay: qHTS assay to identify small molecule antagonists of the thyroid stimulating hormone receptor (TSHR) signaling pathway (AID 1259385; calls by dose curve; note: nearly all actives have a fitted effect of over 20% in size; note: potency is the fitted concentration of half-maximal effect)
In short: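 TSHR-HEK293 cells were plated and held 18 h at 37C/5% CO2, then given compound plus Ro20-1724 and stimulated with TSH at 1.5 ng/mL final. After 30 min at room temperature, cAMP was detected with cAMP-d2/anti-cAMP-cryptate (1 h) by fluorescence.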

[14] = molecular target: Androgen receptor (Homo sapiens) (UniProt P10275); assay: qHTS assay to identify small molecule antagonists of the androgen receptor (AR) signaling pathway using the MDA cell line in the presence of 0.5 nM R1881 (AID 1259243); note: potency is the fitted concentration of half-maximal effect; nearly all actives have a fitted effect of over 50% in size
In short: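 MDA-kb2, MMTV-luc (AR/GR elements); 3,000 cells/well; cpd + 0.5 nM R1881 final; 16 hr 37C, 0% CO2; ONE-Glo 30 min RT; luminescence.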

[15] = molecular target: Estrogen receptor (Homo sapiens) (UniProt P03372); assay: qHTS assay to identify small molecule antagonists of the estrogen receptor alpha (ER-alpha) signaling pathway using the BG1 cell line in the presence of 0.1 nM 17-beta-estradiol (AID 1259244); note: nearly all actives have a fitted effect of over 50% in size; note: potency is the fitted concentration of half-maximal effect
In short: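 Luminescence after ONE-Glo (30 min, room temperature) measured ERE-luciferase activity in VM7Luc4E2 cells treated 22 h with compound and 0.1 nM final 17beta-estradiol as stimulator.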

[16] = molecular target: Androgen receptor (Homo sapiens) (UniProt P10275); assay: qHTS assay to identify small molecule agonists of the androgen receptor (AR) signaling pathway in the presence of an antagonist (AID 1259381; calls by dose curve; note: nearly all actives have a fitted effect of over 15% in size)
In short: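 Luciferase read-out (ONE-Glo, 30min room temperature) in MDA-kb2 MMTV-reporter cells; agonist mode run in presence of AR antagonist nilutamide, 3.0uM final. Compounds tested as 15-point series, 16hr exposure at 37C, 0% CO2.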

[17] = molecular target: Estrogen receptor (Homo sapiens) (UniProt P03372); assay: qHTS assay to identify small molecule agonists of the estrogen receptor alpha (ER-alpha) signaling pathway in the presence of an antagonist (AID 1259383; calls by dose curve; note: top concentration of the series differs between compounds; nearly all actives have a fitted effect of over 15% in size)
In short: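 Luciferase luminescence (ONE-Glo, 30min at room temperature) measured in VM7Luc4E2 cells after 22hr compound exposure at 15 concentrations, with 10.0nM ICI-182,780 final present; cells express endogenous ER-alpha and carry four EREs upstream of luciferase.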

[18] = qHTS assay to identify small molecule antagonists of the estrogen receptor beta (ER-beta) signaling pathway - cell viability counter screen (AID 1259382); note: nearly all actives have a fitted effect of over 55% in size; note: potency is the fitted concentration of half-maximal effect
In short: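 Luminescent ATP read-out (CellTiter-Glo, 30 min, RT) taken in the same wells as the bla reporter assay. HEK293T ER-beta-UAS-bla cells in 2% charcoal-stripped FBS were exposed to compounds with 1nM E2 for 16 hr at 37C.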

[19] = qHTS assay to identify small molecule phospholipidosis (PLD) inducers (AID 1259344; active = well fitted curve in the direction sought with a large enough effect; an effect the other way counts as inactive or inconclusive)
In short: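 After 4 h attachment on collagen I, HepG2 cells were dosed with compound alongside LipidTOX Red, kept 24 h at 37 C, fixed, and imaged for lamellar phospholipid pits.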

Sequence of Androgen receptor (Homo sapiens) (P10275 whole entry, looked up): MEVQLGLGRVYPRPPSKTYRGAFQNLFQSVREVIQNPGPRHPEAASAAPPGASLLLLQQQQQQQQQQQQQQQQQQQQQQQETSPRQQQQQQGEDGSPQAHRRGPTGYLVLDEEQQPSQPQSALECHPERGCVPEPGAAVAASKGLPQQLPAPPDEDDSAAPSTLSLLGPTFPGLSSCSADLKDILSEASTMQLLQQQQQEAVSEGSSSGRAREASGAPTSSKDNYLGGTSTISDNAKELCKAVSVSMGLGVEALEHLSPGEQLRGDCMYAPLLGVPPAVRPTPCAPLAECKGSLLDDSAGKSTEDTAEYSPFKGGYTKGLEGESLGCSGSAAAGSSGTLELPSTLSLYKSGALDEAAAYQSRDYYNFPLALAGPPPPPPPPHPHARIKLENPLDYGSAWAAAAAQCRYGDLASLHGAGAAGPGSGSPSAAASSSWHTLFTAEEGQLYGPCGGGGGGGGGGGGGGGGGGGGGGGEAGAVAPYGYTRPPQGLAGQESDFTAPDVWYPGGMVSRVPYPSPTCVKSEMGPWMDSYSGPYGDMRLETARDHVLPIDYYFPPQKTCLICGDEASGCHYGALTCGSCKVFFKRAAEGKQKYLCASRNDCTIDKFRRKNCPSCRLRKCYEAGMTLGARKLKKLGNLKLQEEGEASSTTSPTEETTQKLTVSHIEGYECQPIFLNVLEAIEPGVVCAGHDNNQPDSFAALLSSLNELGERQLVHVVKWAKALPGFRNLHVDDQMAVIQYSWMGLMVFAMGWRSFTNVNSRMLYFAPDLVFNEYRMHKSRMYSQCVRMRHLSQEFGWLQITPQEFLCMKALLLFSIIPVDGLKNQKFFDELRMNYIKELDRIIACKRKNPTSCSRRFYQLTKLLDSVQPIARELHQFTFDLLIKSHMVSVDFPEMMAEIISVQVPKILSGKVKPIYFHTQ
Sequence of Estrogen receptor (Homo sapiens) (P03372 whole entry, looked up): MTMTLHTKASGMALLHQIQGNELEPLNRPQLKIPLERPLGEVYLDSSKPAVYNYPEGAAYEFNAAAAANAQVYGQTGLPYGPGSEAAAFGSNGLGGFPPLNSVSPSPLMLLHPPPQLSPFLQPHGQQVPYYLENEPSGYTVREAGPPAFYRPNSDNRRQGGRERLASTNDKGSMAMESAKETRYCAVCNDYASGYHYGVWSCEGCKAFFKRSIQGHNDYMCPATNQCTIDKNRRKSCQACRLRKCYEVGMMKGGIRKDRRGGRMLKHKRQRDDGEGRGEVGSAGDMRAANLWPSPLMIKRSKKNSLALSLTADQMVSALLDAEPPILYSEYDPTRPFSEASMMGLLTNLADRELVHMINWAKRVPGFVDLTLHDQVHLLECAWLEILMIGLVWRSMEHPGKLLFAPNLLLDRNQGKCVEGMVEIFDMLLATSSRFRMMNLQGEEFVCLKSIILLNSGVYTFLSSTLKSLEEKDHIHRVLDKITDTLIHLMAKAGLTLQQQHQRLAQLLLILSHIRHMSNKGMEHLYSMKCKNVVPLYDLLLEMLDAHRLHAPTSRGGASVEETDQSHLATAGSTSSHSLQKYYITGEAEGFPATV
Sequence of Thyrotropin receptor (Homo sapiens) (P16473 whole entry, looked up): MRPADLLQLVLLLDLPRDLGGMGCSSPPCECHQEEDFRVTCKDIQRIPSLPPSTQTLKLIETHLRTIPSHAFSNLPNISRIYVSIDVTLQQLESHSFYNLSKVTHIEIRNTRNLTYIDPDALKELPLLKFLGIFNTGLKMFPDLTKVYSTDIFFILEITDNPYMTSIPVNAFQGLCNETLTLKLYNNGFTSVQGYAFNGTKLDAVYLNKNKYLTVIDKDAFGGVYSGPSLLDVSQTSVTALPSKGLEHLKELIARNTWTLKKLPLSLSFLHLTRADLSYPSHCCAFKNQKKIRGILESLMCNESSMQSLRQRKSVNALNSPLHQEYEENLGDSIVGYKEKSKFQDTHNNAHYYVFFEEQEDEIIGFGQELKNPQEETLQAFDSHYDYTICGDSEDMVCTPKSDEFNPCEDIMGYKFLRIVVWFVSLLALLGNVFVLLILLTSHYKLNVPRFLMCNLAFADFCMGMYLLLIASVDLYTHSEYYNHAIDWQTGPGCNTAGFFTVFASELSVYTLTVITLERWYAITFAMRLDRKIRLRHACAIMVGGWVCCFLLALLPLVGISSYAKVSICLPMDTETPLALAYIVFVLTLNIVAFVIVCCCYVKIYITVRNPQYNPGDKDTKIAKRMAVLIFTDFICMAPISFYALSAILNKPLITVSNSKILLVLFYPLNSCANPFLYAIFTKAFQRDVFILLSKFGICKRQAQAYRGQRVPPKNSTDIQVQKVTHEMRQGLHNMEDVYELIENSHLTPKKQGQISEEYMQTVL
Sequence of Estrogen receptor beta (Homo sapiens) (Q92731 whole entry, looked up): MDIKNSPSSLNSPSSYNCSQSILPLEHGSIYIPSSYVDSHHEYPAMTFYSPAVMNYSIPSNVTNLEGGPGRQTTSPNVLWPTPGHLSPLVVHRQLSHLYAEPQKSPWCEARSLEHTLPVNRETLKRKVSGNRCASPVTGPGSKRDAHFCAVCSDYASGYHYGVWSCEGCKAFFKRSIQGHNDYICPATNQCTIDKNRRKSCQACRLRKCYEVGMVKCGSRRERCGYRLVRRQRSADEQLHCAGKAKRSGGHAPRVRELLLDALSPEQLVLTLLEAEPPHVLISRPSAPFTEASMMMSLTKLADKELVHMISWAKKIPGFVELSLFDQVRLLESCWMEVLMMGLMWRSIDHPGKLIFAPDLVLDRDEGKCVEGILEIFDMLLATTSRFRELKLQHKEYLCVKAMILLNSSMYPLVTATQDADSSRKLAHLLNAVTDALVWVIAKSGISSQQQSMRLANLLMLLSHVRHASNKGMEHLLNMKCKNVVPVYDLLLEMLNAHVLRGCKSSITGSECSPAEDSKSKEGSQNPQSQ

C/C=C(\C)C(=O)OCc1ccccc1
Potency [1]: inactive
Potency [2]: inactive
Potency [3]: inactive
Potency [4]: inactive
Potency [5]: inactive
Potency [6]: inactive
Potency [7]: inactive
Potency [8]: inactive
Potency [9]: inactive
Potency [10]: inactive
Potency [11]: inactive
outcome [12]: inactive
Potency [13]: inactive

CC(C)(C)C1CCC(CC2=C(O)c3ccccc3C(=O)C2=O)CC1 (centres undefined)
Potency [1]: 10.6 µM (active)
Potency [14]: 8.41 µM (active)
Potency [15]: 21.1 µM (active)
Potency [2]: inactive
Potency [3]: inactive
Potency [4]: inactive
Potency [5]: inactive
Potency [6]: inactive
Potency [10]: 13.3 µM (active)
Potency [16]: inactive
Potency [17]: inactive
outcome [12]: inactive
Potency [13]: inactive

Cc1cc(CCN2CCN(c3nsc4ccccc34)CC2)cc2c1NC(=O)CC2(C)C
Potency [1]: 27.3 µM (active)
Potency [15]: 13.7 µM (active)
Potency [4]: 21.7 µM (active)
Potency [5]: 19.3 µM (active)
Potency [6]: inactive
Potency [7]: 1.37 µM (active)
Potency [10]: 30.6 µM (active)
Potency [11]: 21.7 µM (active)
Potency [16]: inactive
Potency [17]: inactive
outcome [12]: inactive

CN(C)C(=O)C1(N2CCCCC2)CCN(CC[C@@]2(c3ccc(Cl)c(Cl)c3)CN(C(=O)c3ccccc3)CCO2)CC1
Potency [1]: 50.9 µM (active)
Potency [15]: 57.1 µM (active)
Potency [2]: inactive
Potency [3]: inactive
Potency [4]: 16.1 µM (active)
Potency [5]: 50.9 µM (active)
Potency [6]: inactive
Potency [7]: 18.1 µM (active)
Potency [8]: inactive
Potency [9]: 16.1 µM (active)
Potency [10]: 57.1 µM (active)
Potency [11]: 36 µM (active)
Potency [18]: 28.6 µM (active)
Potency [17]: inactive
Potency [13]: 64.1 µM (active)

C=CC(=O)OCC(CO)(COCC(COC(=O)C=C)(COC(=O)C=C)COC(=O)C=C)COC(=O)C=C
Potency [1]: 3.03 µM (active)
Potency [14]: 2.4 µM (active)
Potency [15]: 17 µM (active)
Potency [2]: inactive
Potency [4]: 1.07 µM (active)
Potency [5]: 3.03 µM (active)
Potency [6]: 0.957 µM (active)
Potency [7]: 0.48 µM (active)
Potency [9]: 4.8 µM (active)
Potency [10]: 5.38 µM (active)
Potency [11]: 9.57 µM (active)
Potency [16]: inactive
Potency [18]: 7.6 µM (active)
Potency [17]: inactive
outcome [12]: inactive
Potency [13]: inactive

CSc1cnc(C)cn1
Potency [1]: inactive
Potency [15]: inactive
Potency [2]: inactive
Potency [3]: inactive
Potency [4]: inactive
Potency [5]: inactive
Potency [6]: inactive
Potency [7]: inactive
Potency [8]: inactive
Potency [9]: inactive
Potency [10]: inactive
Potency [11]: inactive
Potency [18]: inactive
Potency [17]: inactive
outcome [12]: inactive
Potency [13]: inactive

CN(C/C=C/C#CC(C)(C)C)Cc1cccc2ccccc12
Potency [1]: inactive
Potency [19]: inactive
Potency [2]: inactive
Potency [3]: inactive
Potency [4]: inactive
Potency [5]: inactive
Potency [6]: inactive
Potency [7]: inactive
Potency [10]: inactive
Potency [11]: 26.6 µM (active)
outcome [12]: inactive
Potency [13]: inactive

CCCC/C=C/CCCCO
Potency [1]: inactive
Potency [15]: inactive
Potency [2]: inactive
Potency [3]: inactive
Potency [4]: inactive
Potency [5]: inactive
Potency [6]: inactive
Potency [7]: inactive
Potency [10]: inactive
Potency [18]: inactive
Potency [17]: inactive
outcome [12]: inactive
Potency [13]: inactive

CCCCCCCCNC(C)C(O)c1ccc(SC(C)C)cc1 (centres undefined)
Potency [1]: 23.7 µM (active)
Potency [15]: 29.8 µM (active)
Potency [19]: inactive
Potency [2]: inactive
Potency [4]: 16.8 µM (active)
Potency [6]: inactive
Potency [7]: 18.8 µM (active)
Potency [10]: 23.7 µM (active)
Potency [11]: 11.9 µM (active)
Potency [18]: 13.3 µM (active)
Potency [17]: inactive

CCOC(=O)O[C@]1(C(=O)OCCl)CC[C@H]2[C@@H]3CCC4=CC(=O)C=C[C@]4(C)[C@H]3[C@@H](O)C[C@@]21C
Potency [1]: inactive
Potency [19]: inactive
Potency [2]: inactive
Potency [3]: inactive
Potency [4]: inactive
Potency [5]: inactive
Potency [6]: inactive
Potency [8]: inactive
Potency [9]: inactive
Potency [10]: inactive
Potency [11]: 26.6 µM (active)
outcome [12]: inactive
Potency [13]: inactive

O=C(O)c1cc(O)c2c(c1)C(=O)c1cccc(O)c1C2=O
Potency [1]: inactive
Potency [15]: inactive
Potency [2]: 14.1 µM (active)
Potency [3]: inactive
Potency [4]: inactive
Potency [6]: inactive
Potency [18]: inactive
Potency [17]: inactive
Potency [13]: inactive

O=c1[nH]cnc2nc[nH]c12
Potency [1]: inactive
Potency [15]: inactive
Potency [19]: inactive
Potency [2]: inactive
Potency [3]: inactive
Potency [4]: inactive
Potency [5]: inactive
Potency [6]: inactive
Potency [7]: inactive
Potency [10]: inactive
Potency [11]: inactive
Potency [18]: inactive
Potency [17]: inactive
Potency [13]: inactive

CSc1ccc(C(=O)c2[nH]c(=O)[nH]c2C)cc1
Potency [1]: inactive
Potency [15]: inactive
Potency [19]: inactive
Potency [2]: inactive
Potency [3]: inactive
Potency [4]: inactive
Potency [5]: inactive
Potency [6]: inactive
Potency [7]: inactive
Potency [10]: inactive
Potency [11]: inactive
Potency [18]: inactive
Potency [17]: inactive
outcome [12]: inactive
Potency [13]: inactive

O=C1CCCc2c1cc1ccc3cccc4ccc2c1c34
Potency [1]: inactive
Potency [14]: 9.81 µM (active)
Potency [15]: inactive
Potency [2]: inactive
Potency [4]: inactive
Potency [5]: inactive
Potency [6]: inactive
Potency [7]: inactive
Potency [11]: 31 µM (active)
Potency [18]: inactive
Potency [17]: inactive
outcome [12]: inactive
Potency [13]: inactive
